Measured values taken from PubChem BioAssay (NCATS).
Results filed as inconclusive are left out. A call without a number means that no potency is given here. The source made the active and inactive calls. The call rests on the fitted dose curve; in most records, active means well fitted inhibition curve with a large enough effect; inconclusive means small, poorly fitted or top-dose-only effect; inactive means no such curve, though single readings can be large or run the other way.

Assay: Primary fluorescence-based thiol-reactive (MSTI) qHTS assay for identification of artifact compounds. (AID 1845221); further: nearly all actives have a fitted effect of over 65% in size
Conditions: MSTI thiol-reactivity probe, 1 h; series mostly up to 53.8 µM
Method in brief: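 Thiol-reactive compounds detected by quenching of 4 uM MSTI fluorescence (525/598 nm) after 1 h room-temperature dark incubation in PBS pH 7.4, 2% DMSO. qHTS titration; percent inhibition Hill-fitted against Acetyl-MSTI/MSTI controls.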
Potency means the concentration at half of the fitted maximal effect.

Which Potency does the source give for `C=C1C(=O)O[C@H]2CC(=C)[C@H]3CC[C@@](C)(O)[C@@H]3CC12` (stereo not given in full) here?
The Potency was 5.32 µM (active).

For `CC(=O)OC1CCC2(C)C(CCC3(C)C2CC=C2C4C(C)C(C)CCC4(C)CCC23C)C1(C)C(=O)O` (stereo not given), which Potency is on record?
Its Potency is “inactive”.

For `CC1=C(C(=O)OC2CCCCC2)C(c2ccc([N+](=O)[O-])cc2)C2=C(CC(C)(C)CC2=O)N1` (stereo not given), which Potency is on record?
The Potency was “inactive”.

For `COc1ccccc1C(=O)Nc1cccc(NC(=O)c2cccc(C)c2)c1`, which Potency is on record?
The Potency was “inactive”.

Which Potency does the source give for `Nc1nc2c(cnn2CCCc2ccc(O)cc2)c2nc(-c3ccco3)nn12` here?
Its Potency is “inactive”.

Which Potency does the source give for `Cc1ccc(O)cc1Nc1ccnc(Nc2cccc(C(N)=O)c2)n1` here?
Its Potency is “inactive”.

For `O=C(O)c1cccc(-c2ccc(-c3cn(C(=O)N4CCCCC4Cc4ccccc4)nn3)cc2)c1` (stereo not given), which Potency is on record?
The Potency was “inactive”.

With `COc1cc2c(cc1O)C1(Cc3ccc4c(c3C1O)OCO4)[N+](C)([O-])CC2` (stereo not given) as the compound, how does the Potency read?
The Potency was 5.21 µM (active).

For `c1ccc(-c2cnn3cc(-c4ccc(OCCN5CCOCC5)cc4)cnc23)cc1`, which Potency is on record?
The Potency was “inactive”.

Which Potency does the source give for `CC(C)Nc1nc(Nc2ccccc2)nc(-c2ccccc2)n1` here?
Its Potency is “inactive”.

For `CNc1nc(Nc2ccc(C(=O)N3CCOCC3)cc2OC)nc2[nH]cc(Cl)c12`, which Potency is on record?
Its Potency is 1.68 µM (active).

For `COC1CCN(c2cccc(-c3cc(NC(C)=O)nc(-n4nc(C)cc4C)n3)n2)CC1`, which Potency is on record?
The Potency was “inactive”.

Which Potency does the source give for `CC1(C)Oc2ncnc(N)c2N=C1c1ccc(C23CCC(CC(=O)O)(CC2)CC3)cc1` here?
Its Potency is “inactive”.

Which Potency does the source give for `NCC1CCN(c2nccc(-c3ccc4ccccc4c3)n2)CC1` here?
Its Potency is “inactive”.

Which Potency does the source give for `C=C1C(=O)O[C@@H]2/C=C(\CO)CC/C=C(/C=O)C[C@H](O)[C@@H]12` here?
Its Potency is 11.9 µM (active).
